Potency data for 40 compounds are collected here from PubChem BioAssay (NCATS).

Each structure is given as a SMILES string. Inconclusive results are not listed. Entries that show only a call come without a potency. Active and inactive are the calls of the source. Calls follow the shape of the dose curve; as a rule, active = well fitted inhibition curve with a large enough effect; inconclusive = small, poorly fitted or top-dose-only effect; inactive = no such curve, though single readings can be large or run the other way.
Potency is read from the fitted curve at half-maximal effect.

This assay in a line: Primary qHTS for small molecule stabilizers of the endoplasmic reticulum resident proteome: Secreted ER Calcium Modulated Protein (SERCaMP) assay (AID 1508630). As to conditions: SH-SY5Y GLuc-SERCaMP (Gaussia luciferase released on ER calcium loss) secretion, thapsigargin, luminescence; series mostly up to 38.4 µM. An excerpt:
Assay Provider: Brandon K. Harvey Ph.D.
National Institute on Drug Abuse, National Institutes of Health, Baltimore, MD
Endoplasmic reticulum (ER) dysregulation is associated with human pathologies including neurodegenerative, cardiovascular, muscular, and diabetic conditions. Maintenance of ER calcium is critical for functions of the ER and its depletion can lead to loss of ER resident proteins, in a process termed exodosis. Therapeutic compounds capable of attenuating the redistribution of ER proteins under pathological conditions may slow or stop disease progression. To identify such compounds, we performed a quantitative high-throughput screen (qHTS) using the SERCaMP assay, which monitors secretion of ER resident proteins triggered by calcium depletion.
SERCaMP was initially developed as a reporter of ER calcium homeostasis using a Gaussia luciferase with a modified signal peptide and carboxy-terminus (GLuc-SERCaMP), modifications that confer secretion of the reporter in response to ER calcium depletion (Henderson et al., 2014). The assay was used to screen 9,501 compounds, including a collection of drugs approved by the FDA (US), EMA (EU), NHI (Japan), and HC (Canada) regulatory agencies (Huang et al., 2011). Since the SERCaMP reporter reflects the exodosis phenomenon (Trychta et al., 2018a), compounds identified in the screen have the potential to prevent exodosis by different mechanisms such as stabilizing ER calcium or augmenting ERS retrieval.
1. Henderson, M.J., Wires, E.S., Trychta, K.A., Richie, C.T., and Harvey, B.K. (2014). SERCaMP: a carboxy-terminal protein modification that enables monitoring of ER calcium homeostasis. Mol Biol Cell 25, 2828-2839.
2. Huang, R., Southall, N., Wang, Y., Yasgar, A., Shinn, P., Jadhav, A., Nguyen, D.T., and Austin, C.P. (2011). The NCGC pharmaceutical collection: a comprehensive resource of clinically approved drugs enabling repurposing and chemical genomics. Sci Transl Med 3, 80ps16.
3. Trychta, K.A., Back, S., Henderson, M.J., and Harvey, B.K. (2018a). KDEL Receptors Are Differentially Regulated to Maintain the ER Proteome under Calcium Deficiency. Cell Rep 25, 1829-1840 e1826.
SEQUENCE No. (1, 2, 3, etc.); […] (e.g., Cells, Incubation, Reagent, etc.); VALUE and DESCRIPTION.
1; Reagent; 5 uL; 1000 SH-SY5Y cells per wells
3; Compound; 23 nL; Control inhibitor / compound library
5; Reagent; 100 nM; Thapsigargin
7; Reagent; 1 uL; 0.5x coelenterazine
8; Detection; Luminescence; ViewLux imaging system
NOTES (numbers refer to sequence above)
1; SH-SY5Y human neuroblastoma cells stably expressing GLuc-SERCaMP (SH-SY5Y-GLuc-ASARTDL) cells were seeded in 1,536 well white tissue culture treated plates (Corning, Cat# 7464) in DMEM-high glucose-sodium pyruvate (ThermoFisher Scientific, Cat #10569) supplemented with 10% bovine growth serum (Hyclone), 10 U/ml penicillin (Gibco), 10 ug/ml streptomycin (Gibco), and 20 mM HEPES.
2; Assay plates were incubated for 5 hour at 37C in a humidified incubator containing 5% CO2.
3; qHTS libraries (23 nl, final concentrations of 1.53 uM, 7.67 uM, 38.3 uM) or controls (neutral control: DMSO, positive control: dantrolene) were added using a Kalypsis pin-tool Robotic System equipped with 1536 pinheads.
4; Cells were then incubated for 16 hours at 37C, 5% CO2.
5; Thapsigargin was added at 100 nM to deplete ER calcium stores.
6; Cells were incubated for 4 hour (37 °C, 5% CO2)
7; Gaussia luciferase in the medium was measured by adding 1 ul of 0.5x coelenterazine (final concentration 0.07x) prepared in Gaussia Luciferase Glow Assay Buffer (Pierce), without addition of the Cell Lysis Buffer Reagent.
8; Luminescence was measured using a ViewLux […] CCD imaging system (Perkin Elmer) equipped with clear filters. […] The same controls were also used for the calculation of the Z' factor, a measure of assay quality control, as previously described (Zhang et al., 1999). […]
For orientation: In qHTS, concentration-response curves come from the screen itself.
Consider `O=C(O)CC1CC(c2ccccc2)=NO1` (stereo not given), for which the Potency result was “inactive”.

For the compound `Fc1cccc(/C=N/N=C/c2cccc(F)c2)c1`, the Potency result was “inactive”.

As to `Nc1nc(SCc2ccc([N+](=O)[O-])cc2)c2ncn([C@@H]3O[C@H](CO)[C@@H](O)[C@H]3O)c2n1`, the Potency entry was “inactive”.

Consider `CC(=O)N[C@H](C(=O)O)C(C)(C)SN=O`, for which the Potency entry was “inactive”.

Turning to `CC(=O)SCC[N+](C)(C)C`, the Potency result was “inactive”.

With `O=C(/C=C/c1ccc(O)cc1)c1ccc(O)cc1O`, the Potency entry was “inactive”.

`CCCCN1CCC(n2c(=O)[nH]c3ccccc32)CC1`: the Potency entry was “inactive”.

On to `COc1cccc2c1C(=O)c1c(O)c3c(c(O)c1C2=O)C[C@@](O)(C(=O)CO)C[C@@H]3O[C@H]1C[C@H](N)[C@H](O[C@@H]2CCCCO2)[C@H](C)O1`, for which the Potency result is “inactive”.

For the compound `NO`, the Potency entry is “inactive”.

`Nc1nc(Cl)nc2c1ncn2[C@@H]1O[C@H](COP(=O)(O)OP(=O)(O)OP(=O)(O)O)[C@@H](O)[C@H]1O`: the Potency result is “inactive”.

Consider `Clc1ccccc1-c1nc(-c2ccncc2)no1`, for which the Potency entry is “inactive”.

Consider `Cc1cc(NC(=O)Nc2ccc3c(ccn3C)c2)sn1`, for which the Potency result is “inactive”.

Take `O=C(Nc1ccccc1)c1cc([N+](=O)[O-])ccc1Cl`: the Potency entry is “inactive”.

As for `O=C1NC(=O)c2c1c(-c1ccccc1)cc1[nH]c3ccc(O)cc3c21`, the Potency entry was “inactive”.

Regarding `CC1(C)CCC=[N+]1[O-]`, the Potency result was “inactive”.

As for `COc1cc2c3cc1Oc1cc(ccc1O)C[C@@H]1c4c(cc(OC)c(O)c4Oc4ccc(cc4)C[C@@H]3N(C)CC2)CC[N+]1(C)C`, the Potency entry is “inactive”.

On to `NC(=O)C(=O)O`, for which the Potency entry was “inactive”.

In the case of `CCN(CC)c1ncnc2c1ncn2[C@@H]1O[C@H](COP(=O)(O)OP(=O)(O)C(Br)(Br)P(=O)(O)O)[C@@H](O)[C@H]1O`, the Potency result is “inactive”.

On to `O=C1NC(=O)/C(=C/c2ccc(-c3ccc(F)cc3O)o2)S1`, for which the Potency entry is “inactive”.

On to `CSc1ccccc1N1CCN(CCCCCC(=O)NC2CCCc3ccccc32)CC1` (stereo not given), for which the Potency result was “inactive”.

For the compound `Cc1ccc2c(n1)Oc1ccc(C(C)C(=O)OCC(=O)N(C)C)cc1C2` (stereo not given), the Potency result was “inactive”.

For the compound `O=C1C(SCCO)=C(SCCO)C(=O)c2ccccc21`, the Potency is 25.1 µM (active).

Take `c1ccc2sc(SSc3nc4ccccc4s3)nc2c1`: the Potency result was “inactive”.

Consider `OC[C@H]1O[C@@H](n2cnc3c(Nc4ccccc4)ncnc32)[C@H](O)[C@@H]1O`, for which the Potency entry is “inactive”.

Take `O=P(O)(O)C(Cl)(Cl)P(=O)(O)O`: the Potency entry is “inactive”.

`NCCCCCCCCCCN`: the Potency result was “inactive”.

As to `NC(CCCP(=O)(O)O)C(=O)O` (stereo not given), the Potency result is “inactive”.

Take `CN1CCc2ccccc2Cc2[nH]c3ccccc3c2CC1`: the Potency result is “inactive”.

On to `N=C(N)SCCc1ccc(CCSC(=N)N)cc1`, for which the Potency entry is “inactive”.

Regarding `Cc1c(Nc2ncccc2C(=O)O)cccc1C(F)(F)F`, the Potency entry is “inactive”.

In the case of `CN1CCc2cc(NC(=O)Nc3cccnc3)ccc21`, the Potency result was “inactive”.

In the case of `O=C(CS)Nc1ccccc1`, the Potency entry was “inactive”.

As to `CO/N=C(\C(=O)N[C@@H]1C(=O)N2C(C(=O)O)=C(COC(C)=O)CS[C@H]12)c1csc(N)n1`, the Potency result was “inactive”.

On to `CCCCCCCCCCCCCCCCCC(=O)NCC(COP(=O)([O-])OCC[N+](C)(C)C)OCC` (stereo not given), for which the Potency entry is “inactive”.

In the case of `C[C@@H](NC(=O)/C(C#N)=C/c1ccc(O)c(O)c1)c1ccccc1`, the Potency result is “inactive”.

As to `Cc1ccc(S(=O)(=O)/C=C/C#N)cc1`, the Potency result was “inactive”.

In the case of `CCCCCCCCCCCCCCCCCC(=O)OC(CC(=O)O)C[N+](C)(C)C` (stereo not given), the Potency entry was “inactive”.

Turning to `CCCn1c(=O)c2[nH]c(-c3ccc(OCC(=O)NCCN)cc3)nc2n(CCC)c1=O`, the Potency entry was “inactive”.

With `C=CC(=O)c1ccc(CCCCCC)cc1`, the Potency entry is “inactive”.

On to `Cn1cc(C2=C(c3ccc(Cl)cc3Cl)C(=O)NC2=O)c2ccccc21`, for which the Potency entry was “inactive”.
